In the library only some 12% were active in any assay of this set; here they are far more common.
BAZ2B inh = blocks human BAZ2B. Potency, µM (doses to about 114 µM), without a hit: top-dose activity change, negative = inhibition, actives largely listed as inhibitors. Q9UIF8. 360,000 tested, 4.4% active. AlphaScreen BAZ2B-H3K14Ac peptide displacement. AID 504333; further: on the % scale 0 is the no-effect control and ±100 the full control effect; nearly all actives have a fitted effect of over 60% in size
Target sequence (Q9UIF8 whole entry, looked up): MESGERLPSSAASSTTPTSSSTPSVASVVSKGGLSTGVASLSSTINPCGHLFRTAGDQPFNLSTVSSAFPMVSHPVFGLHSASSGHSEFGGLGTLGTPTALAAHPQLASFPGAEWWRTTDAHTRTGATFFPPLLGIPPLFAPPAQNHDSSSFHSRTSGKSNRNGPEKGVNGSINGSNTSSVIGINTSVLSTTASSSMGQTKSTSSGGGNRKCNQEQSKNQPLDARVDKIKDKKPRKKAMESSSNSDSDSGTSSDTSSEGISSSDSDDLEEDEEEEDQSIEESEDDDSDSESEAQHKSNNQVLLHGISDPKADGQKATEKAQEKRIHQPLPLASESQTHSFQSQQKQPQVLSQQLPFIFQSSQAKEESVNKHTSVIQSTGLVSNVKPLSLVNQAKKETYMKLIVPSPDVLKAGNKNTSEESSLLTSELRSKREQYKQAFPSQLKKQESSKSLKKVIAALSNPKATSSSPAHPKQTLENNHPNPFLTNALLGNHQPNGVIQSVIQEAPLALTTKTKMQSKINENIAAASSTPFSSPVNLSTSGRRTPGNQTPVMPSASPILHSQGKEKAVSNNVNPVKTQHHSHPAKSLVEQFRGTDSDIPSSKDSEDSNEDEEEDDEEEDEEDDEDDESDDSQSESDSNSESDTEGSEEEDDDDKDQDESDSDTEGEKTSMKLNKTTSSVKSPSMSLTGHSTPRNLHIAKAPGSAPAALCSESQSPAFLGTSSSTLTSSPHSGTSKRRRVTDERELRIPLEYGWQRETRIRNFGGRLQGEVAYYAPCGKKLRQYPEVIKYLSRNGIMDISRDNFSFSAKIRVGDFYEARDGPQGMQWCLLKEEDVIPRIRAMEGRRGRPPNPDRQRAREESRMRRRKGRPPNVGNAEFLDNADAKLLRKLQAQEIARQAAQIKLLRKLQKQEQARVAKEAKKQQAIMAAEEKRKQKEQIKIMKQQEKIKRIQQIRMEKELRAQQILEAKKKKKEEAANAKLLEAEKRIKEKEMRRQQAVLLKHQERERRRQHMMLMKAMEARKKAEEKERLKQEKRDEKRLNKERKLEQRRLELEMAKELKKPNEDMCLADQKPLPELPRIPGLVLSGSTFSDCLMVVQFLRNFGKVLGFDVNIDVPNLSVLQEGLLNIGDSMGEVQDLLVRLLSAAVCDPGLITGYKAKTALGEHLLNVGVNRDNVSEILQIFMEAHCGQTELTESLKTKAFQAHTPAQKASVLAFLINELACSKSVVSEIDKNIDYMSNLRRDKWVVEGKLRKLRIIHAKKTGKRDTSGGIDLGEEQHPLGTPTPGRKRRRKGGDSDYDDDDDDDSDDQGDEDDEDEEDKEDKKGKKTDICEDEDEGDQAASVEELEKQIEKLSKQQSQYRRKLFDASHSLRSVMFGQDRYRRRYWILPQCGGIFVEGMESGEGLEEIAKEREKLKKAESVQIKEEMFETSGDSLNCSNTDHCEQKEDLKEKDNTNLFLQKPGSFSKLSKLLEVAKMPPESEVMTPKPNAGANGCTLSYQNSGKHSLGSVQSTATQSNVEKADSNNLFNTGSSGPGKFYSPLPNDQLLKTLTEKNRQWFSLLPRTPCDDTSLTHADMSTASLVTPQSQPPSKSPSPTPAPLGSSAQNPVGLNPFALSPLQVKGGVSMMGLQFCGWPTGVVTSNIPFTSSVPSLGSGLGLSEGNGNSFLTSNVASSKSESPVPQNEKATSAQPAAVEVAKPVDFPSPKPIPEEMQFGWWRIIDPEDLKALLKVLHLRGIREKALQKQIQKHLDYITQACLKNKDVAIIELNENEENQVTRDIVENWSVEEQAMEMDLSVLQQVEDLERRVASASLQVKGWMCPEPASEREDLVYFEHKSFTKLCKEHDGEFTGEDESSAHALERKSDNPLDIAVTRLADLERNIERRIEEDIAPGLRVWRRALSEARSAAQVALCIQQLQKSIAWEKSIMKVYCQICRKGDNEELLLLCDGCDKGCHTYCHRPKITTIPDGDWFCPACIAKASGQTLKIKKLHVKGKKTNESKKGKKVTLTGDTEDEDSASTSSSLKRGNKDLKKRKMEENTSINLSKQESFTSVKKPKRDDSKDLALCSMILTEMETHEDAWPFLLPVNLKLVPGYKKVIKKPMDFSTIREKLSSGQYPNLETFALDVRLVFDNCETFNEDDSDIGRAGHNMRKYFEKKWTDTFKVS
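AlphaScreen luminescence quantifies BAZ2B engagement of H3K14Ac peptide; the protein and biotinylated peptide are both at 50 nM final, buffer PBS pH 7.4 with 0.01% Tween-20, all steps at room temperature.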
JMJD2A Tudor = inhibitors of human JMJD2A Tudor domain; O75164; AlphaScreen JMJD2A-Tudor / H3K4me3 peptide binding; Potency, µM (doses to about 114 µM), for inactives: at the top dose activity change, negative = inhibition, hits mostly inhibitors; 390,000 tested, 4.4% active; AID 504339; further: on the % scale 0 is the no-effect control and ±100 the full control effect; nearly all actives have a fitted effect of over 50% in size
L3MBTL1 inh = inhibitors of human L3MBTL1; Q9Y468; AlphaScreen L3MBTL1–H3K9me1 peptide binding; Potency, µM (doses to about 57.1 µM), for inactives: top-dose activity, negative = inhibition, actives largely listed as inhibitors; 230,000 tested, 0.66% active; further: on the % scale 0 is the no-effect control and ±100 the full control effect; nearly all actives have a fitted effect of over 60% in size
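AlphaScreen proximity signal between nickel-chelate acceptor and streptavidin donor beads (final 10 ug/mL) reports binding of 50 nM L3MBTL1 to 75 nM biotin-H3 K9me1 peptide; complex incubated with compounds 30 min at room temperature; cefsulodin titration as control.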
Sfp inh = inhibitors of Bacillus subtilis Sfp phosphopantetheinyl transferase; Q9F4F7; Biochemical Sfp PPTase activity, qHTS; Potency, µM, for the others: largest response in the series, negative = inhibition, hits mostly inhibitors; 310,000 tested, 3.5% active; AID 1490;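 further: the enzyme is Sfp with the accession as filed and its product quenches rhodamine fluorescence; 0% = enzyme reaction without inhibitor and -100% = no enzyme wells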
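Sfp 15 nM + cpd, 15 min RT; start w/ rhodamine-CoA 5 uM, BHQ-2-YbbR 12.5 uM (final); 50 mM Hepes pH 7.6, 10 mM MgCl2, 0.01% NP-40, 0.01% BSA; read 525/598 nm at 0 and 30 min.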
HP1b chromo inh = HP1-beta chromodomain-methylated histone interaction inhibition; P83916; Potency, µM (doses to about 114 µM), for the others: at the top dose activity change, negative = inhibition, usual class: inhibitors; 390,000 tested, 0.56% active; AlphaScreen HP1-beta / biotin-H3K9me3 peptide binding; further: nearly all actives have a fitted effect of over 70% in size
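AlphaScreen: HP1-beta (50 nM) preformed 30 min with biotin-H3(1-18)K9me3 peptide (50 nM) in PBS pH 7.4, 0.01% Tween-20. Compound added for 30 min at RT, then streptavidin donor/nickel chelate acceptor beads (10 ug/mL) for 30 min.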
G9a inh = blocks human histone lysine methyltransferase G9a; Q96KQ7; G9a H3K9 monomethylation, AlphaScreen, 2 h; Potency, µM (top dose mostly 102 µM), inactives show at the highest dose activity, negative = inhibition, most hits filed as inhibitors; 350,000 tested, 8.8% active; further: on the % scale 0 is the no-effect control and ±100 the full control effect; nearly all actives have a fitted effect of over 75% in size
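Enzyme 20 nM + cpd, 15 min RT; add b-H3K9 pep 500 nM / SAM 20 uM; 2 h RT; anti-H3K9me1 Ab 0.5 ug/mL + SA donor / anti-rabbit acceptor beads 20 ug/mL each, 10 min; AlphaScreen read.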
The depositor's hits bear a star; ? = inconclusive; . = no result given; [ ] = remark or other dose. The call rests on the fitted dose curve; in most records, active means well fitted curve in the direction sought with a large enough effect; inconclusive means small, poorly fitted or top-dose-only effect, or another doubt; inactive means no such curve, though single readings can be large; an effect the other way counts as inactive or inconclusive. Potency means the concentration at half of the fitted maximal effect.

SMILES | BAZ2B inh | JMJD2A Tudor | L3MBTL1 inh | Sfp inh | HP1b chromo inh | G9a inh
CCOc1cc(C2Nc3ccccc3C(=O)N2c2ccccc2)ccc1O (configuration not stated) | -5% | -1% | 3% | 7% | 18% | 20%
CCCCN(C)C(=S)Nc1ccc2nc(N3CCN(CC)CC3)cc(C)c2c1 | -29% | -7%[11.4 µM] | . | 6% | 14% | 45µM*
CCC1=NN2C(=N)/C(=C\c3ccc(OCCOc4ccc(NC(C)=O)cc4)cc3)C(=O)N=C2S1 | -28% | -23% | . | 7% | 23% | 0%
Cc1ccc(CS(=O)(=O)c2cn(CC(=O)N3CCOCC3)c3ccccc23)cc1 | -1% | -9% | . | 56µM* | 51% | .
CC1CCC/C(=C\Nc2ccc(O)cc2)C1=O (configuration not stated) | . | 79µM* | ? | 45µM* | 6% | ?
COc1ccccc1OC(C)C(=O)Nc1ccc2c(c1)OCCO2 (configuration not stated) | -4% | -18% | . | 15% | -14% | 32µM*
COC(=O)c1ccc(CSc2cc(C)c3ccccc3n2)o1 | 107% | 59% | 61% | 25µM* | 71% | 88%
COCCNC(=O)c1cnc2sc(N3CCC(C)CC3)nn2c1=O | 0% | 3% | . | . | 13% | 0%[59 µM]
CCN(CC)C1=CC(=[N+]2CCCC2)CC(C)(C)C1 | -1% | 1% | -16% | 3% | 2% | 40µM*
CC(C)c1nnc(NC(=O)CC(C)c2ccccc2)s1 (configuration not stated) | ? | 1% | -1% | -2% | 39% | .
Cc1ccccc1OCCCn1c(CCNC(=O)C2CCCCC2)nc2ccccc21 | 4% | -4% | . | . | 31% | 5%[59 µM]
COc1ccccc1-c1nc(NCCN2CCOCC2)c2ccccc2n1 | . | . | . | ? | . | -1%[0.501 µM]
Cc1cc2c(cc1C)C(=O)NC(C)(C)C2 | ? | -7% | . | -8% | 12% | 8%[59 µM]
CC(C)c1ccccc1-n1cc[nH]c1=S | ? | 22µM* | 33% | ? | 23% | 4µM*
COc1ccc(OC)c(-c2cc(C(=O)N3CCN(c4ncccn4)CC3)c3ccccc3n2)c1 | 3% | -4% | -5% | 9% | 11% | ?
COc1ccc(N2CCN(C(=O)CN3C(=O)CSc4c3c(C)nn4-c3ccccc3)CC2)cc1 | -13% | -18% | . | . | 60% | -26%[59 µM]
O=[N+]([O-])c1ccccc1S(=O)(=O)N1CCCCC1 | -8% | -13% | 3% | -1% | 26% | 14%[59 µM]
CCCOc1ccc(-c2c(=O)n(O)c3ccccc3[n+]2[O-])cc1 | ? | 56µM* | -5%[2.29 µM] | -21% | -18% | 9%[0.501 µM]
C=C(C(=O)OC)C(NC(=O)OC)c1ccccc1 (configuration not stated) | . | . | . | -3% | . | .
CN(C)c1ccc(C2/C(=C(/O)c3ccccc3)C(=O)C(=O)N2CCCC(=O)O)cc1 (configuration not stated) | -26% | ? | . | 14% | 27% | ?
COc1cc(/C=C2\C(=N)N3N=C(C)SC3=NC2=O)cc(Cl)c1OCCOc1ccc(NC(C)=O)cc1 | 79µM* | -6% | . | -8% | 14% | -2%
COC(=O)c1ccc(C(NC(=O)OCc2ccccc2)/C(F)=C/[C@@H](C)C(=O)NCCO)cc1 (some centres not stated) | . | . | . | 13% | . | .
CC(=O)C1=C(O)C(=O)N(CCC(=O)O)C1c1ccccc1[N+](=O)[O-] (configuration not stated) | ? | -26% | -1% | 11µM* | 3% | -24%[59 µM]
Cc1ccc(-c2nnc(SCc3nc4ccccc4[nH]3)n2Cc2ccco2)cc1 | ? | 79µM* | -6% | -11% | 6% | .
Cc1cc(Cl)cc(Cl)c1OCCCCN(C)C | -35% | 45µM* | 2% | -7% | ? | 8.9µM*
SMILES | BAZ2B inh | JMJD2A Tudor | L3MBTL1 inh | Sfp inh | HP1b chromo inh | G9a inh
CCCCn1cnc2cc(NCc3ccncc3)ccc21 | -11% | ? | -5% | 1% | 8% | ?
CC(=O)Nc1cccc(NC(C)=O)n1 | -1% | -9% | 2% | 8% | 5% | -13%[59 µM]
O=C1CC(c2cccc(Cl)c2Cl)c2cc3c(cc2N1)OCCO3 (configuration not stated) | -4% | -3% | . | . | 46% | -14%[59 µM]
Cc1ccc(N/N=C/c2ccncc2)cc1 | ? | ? | . | 14% | 7% | 28µM*
COc1ccccc1CNC(=O)c1ccc2c(c1)sc1nc(-c3ccc(F)cc3)cn12 | 2% | -10% | . | . | 10% | -22%[59 µM]
CCOc1cc(CNc2ccc(N3CCOCC3)cc2)cc(Br)c1OCC | 18µM* | 20µM* | 32µM* | -24% | 45µM* | 25µM*
CCOCc1[nH]c(=S)[nH]c(=O)c1Cc1ccc(OCC(C)C)cc1 | -1% | 50µM* | -5% | 9% | -16% | -41%
CC(=O)N(C)C | . | . | . | 15% | . | 27%[59 µM]
COc1cc(CNC2CCCC2)cc(OC)c1OC | 3% | -14% | . | 8% | 15% | -1%[12.7 µM]
COc1cc(CN2CCC(C(=O)NC3CCCC3)CC2)ccc1O | 32µM* | ? | 0% | -19% | ? | ?
CCOCCn1c(=O)c2c(nc3n2CCN3c2ccc(C)c(C)c2)n(C)c1=O | ? | -31% | 4% | . | 28% | ?
NC(=O)CC(NC(=O)c1cccc(Br)c1)c1ccc(NC2CCCCCCC2)c([N+](=O)[O-])c1 (configuration not stated) | ? | ? | ? | 2% | -5% | 20µM*
CCCc1nc2sc3c(N4CCCCC4)ncnc3c2c2c1CCCC2 | 3% | 13% | . | . | 43% | 0%[59 µM]
Cc1ccc(-c2nc3cc(C(C)C)ccc3o2)cc1NC(=O)c1cc2ccccc2o1 | 3% | -8% | . | . | 35% | -47%[59 µM]
CCSc1ncc(Cl)c(C(=O)Nc2ccc(S(=O)(=O)Nc3ncccn3)cc2)n1 | -1% | -13% | . | 6% | 39% | -14%

Compound activity from PubChem.
